# CF NFkB inh: cystic fibrosis NF-kB activation inhibition; inhibition, % at 5 µM; KKLEB NF-kB-GFP reporter, PAF-induced, GFP fluorescence overnight; 0.86% of 360,000 active;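 active = at least 50% inhibition at 5 µM, scaled per plate between neutral and stimulator controls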;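 also: PAF is a Pseudomonas aeruginosa culture filtrate used as stimulus; plate controls were PAF-stimulated DMSO wells for no effect and unstimulated DMSO wells for full effect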
# TRPM1 prom inh: reduces MITF-dependent TRPM1 promoter luciferase signal | SK-MEL-5 TRPM1 promoter luciferase, 24 h | 0.83% of 330,000 active | inhibition, % at 12.5 µM;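 active = mean inhibition across replicates of 60% or more, whatever share of single replicates reaches that level; inconclusive = some that reach 60%, reason not given; inactive = mean inhibition across replicates below 60%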
# Shn3 inh set2: inhibitors of Schnurri-3 3'UTR reporter in osteoblasts; Clone20 osteoblast Shn3 3'UTR firefly luciferase, 24 h; inhibition, % at 12.5 µM; 0.52% of 360,000 active;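 active = mean inhibition of at least 75% with every replicate also reaching 75%; inconclusive = mean inhibition at least 75% but some replicate below; inactive = mean inhibition below 75%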;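 also: 0% = median of neutral control wells and 100% = pilot-screen positive control compound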
# HIF-2a inh: blocks HIF-2a reporter activity. 786-0 RCC cells HIF-2a reporter, luciferase luminescence, overnight. inhibition, % at 18.8 µM. 0.72% of 360,000 active. AID 624352;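 active = inhibition of the luminescence signal of 40% or more relative to plate controls, in a single-dose primary screen at 18.75 µM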
# Peg3 prom inh: Peg3 promoter activity inhibition. HeLa PEG-Prom luciferase reporter, luminescence, overnight. inhibition, % at 20 µM. 1.7% of 360,000 active. AID 588405;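 active = inhibition of at least 50% at 20 µM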
# KKLEB cytotox: reduces viability of KKLEB cystic fibrosis airway cells | KKLEB CF airway cells viability, ATPlite luminescence, overnight; stronger effect = lower value; cells stimulated with P. aeruginosa culture filtrate | activity change (cytotoxicity), % at 5 µM | 0.36% of 360,000 active | AID 602141;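 active = corrected activity change at or below -50% at 5 µM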
# * marks the source's active call; other numbers are inactive results; ? = inconclusive; / = not tested or not shown. Rows were chosen to be rich in hits. Some 2.8% of all compounds tested hit in one or more screens of this group.
SMILES,CF NFkB inh,TRPM1 prom inh,Shn3 inh set2,HIF-2a inh,Peg3 prom inh,KKLEB cytotox
CCCCCn1c(=O)c(C(=O)Nc2cnccn2)c(O)c2ccccc21,10,66*,82,-17,-13,-9
CC(=O)C1CCC2C3CCC4CC(O)CCC4(C)C3CCC12C (stereo not given),-10,-1,8,13,10,18
Oc1ccc(O)c2c1C1(Cl)C(Cl)=C(Cl)C2(Cl)C1(Cl)Cl,44,-2,27,25,61*,-12
O=C1NC(=O)C(=Cc2c(Cl)cccc2Cl)C(=O)N1,59*,23,23,26,15,-38
Cc1ccc(C[n+]2c(-c3ccc(C)cc3)cc(-c3ccc(C)cc3)cc2-c2ccc(C)cc2)cc1,57*,96*,92*,90*,97*,-64*
O=C1NC(=O)C(=Cc2cccc(OCCOc3ccccc3)c2)C(=O)N1,-4,-27,-81,-56,-135,-6
NC(N)=N/N=C/c1ccc(N(c2ccccc2)c2ccccc2)cc1,-5,102*,95*,95*,105*,0
O=C1NC(=O)C(=Cc2ccc(-c3ccc(Cl)cc3)o2)C(=O)N1,-3,68*,83,14,102*,2
Cc1cccc(C)c1-n1nnnc1C(c1cccs1)N1CCC(n2c(=O)[nH]c3ccccc32)CC1 (stereo not given),0,/,-20,9,29,-8
C/C(=C\c1ccc(N(C)C)cc1)[N+](=O)[O-],-5,80*,29,93*,101*,-33
O=C(c1cn(Cc2ccccc2F)c2ncccc12)C(F)(F)F,4,20,9,12,-15,6
O=C1NC(=O)N(Cc2ccccc2Cl)C(=O)/C1=C/c1cccs1,43,56,-1,50*,60*,-11
CC(C)(OOC1(c2ccccc2)NC(=O)c2ccccc21)c1ccccc1 (stereo not given),/,/,/,14,/,/
COC1CC2C=C(C)C=CC=CC(=O)NC(c3ccccc3)CC=CCCC(O)CC(=O)C2=C1O (stereo not given),91*,/,98*,77*,98*,-85*
CC(C)c1oc(=O)cc2c1[C@@H](O)[C@H]1OC(=O)[C@@]3(C)C[C@@H](O)[C@@H](O)[C@@]2(C)C13 (stereo not given in full),18,64*,-15,39,91*,2
Cc1ncoc1C(=O)NCC1=C(c2ccc3ccccc3c2)C[C@@H]2CC[C@H]1N2Cc1ccco1,-3,/,8,-2,-19,0
CN(C)c1ccc(C=C2C(=O)NC(=S)NC2=O)cc1,24,36,3,25,89*,2
C[C@]12CCC3C(CC[C@H]4C[C@@H](O)CC[C@]34C)C1CC[C@@H]2OC(=O)[C@H](N)CCCCN (stereo not given in full),17,28,36,17,87*,-11
O=c1[nH]c2ccccc2n1C1CCN(C(CCc2ccccc2)c2nnnn2C2CCCCC2)CC1 (stereo not given),86*,/,8,-84,98*,-69*
CCCCCCC(C)(C)c1ccc([C@@H]2C[C@H](O)CC[C@H]2CCCO)c(O)c1,-5,9,-10,15,83*,-10
O=C1NC(=O)C(=Cc2cn(CCOc3ccc4c(c3)OCO4)c3ccccc23)C(=O)N1,-4,-1,13,13,64*,-19
O=C(c1ccc(-c2ccccc2)cc1)C1CCCN(Cc2ccn[nH]2)C1 (stereo not given),-21,2,-1,-14,-19,0
COc1cc(/C=C/c2nc3ccccc3c(=O)n2-c2ccc(O)cc2)ccc1O,-40,5,-22,7,42,-7
COc1cc(/C=N/n2cnnc2)ccc1OC(=O)N(C)C,2,2,3,7,5,20
CCOc1cc2c(cc1OCC)-n1cccc1C(c1ccc(C(C)C)cc1)NC2 (stereo not given),-11,10,90*,-1,17,8
SMILES,CF NFkB inh,TRPM1 prom inh,Shn3 inh set2,HIF-2a inh,Peg3 prom inh,KKLEB cytotox
CC(C)(C)n1nnnc1C(C1CC1)N1CCC(n2c(=O)[nH]c3ccccc32)CC1 (stereo not given),-3,/,5,-2,23,2
Cc1ccc(OCCOc2cccc(C=C3C(=O)NC(=O)NC3=O)c2)c(C)c1,-7,-6,8,55*,-58,2
CC(C)(C)n1cccc1/C=C1\C(=O)NC(=O)N(c2ccccc2)C1=O,-26,4,-36,-9,-6,16
O=[N+]([O-])c1ccc(Cl)c([N+](=O)[O-])c1,58*,43,-7,7,58*,-17
COC(=O)C1=C(c2ccc3ccccc3c2)C[C@@H]2CC[C@H]1N2C(=O)NCC1CC1,9,6,89*,14,-6,2
CN1Cc2cnnn2-c2ccccc2C1c1ccccc1 (stereo not given),-16,-2,-4,2,-2,8
COc1cccc(C(=O)N2CCC3(CC2)OCCO3)c1,-9,12,-10,8,10,-6
Cc1ccc(N2C(=O)NC(=O)/C(=C\C=C\c3ccco3)C2=O)cc1,52*,102*,71,42*,47,-6
Nc1ccc(C2(c3ccc(N)cc3)c3ccccc3-c3ccccc32)cc1,75*,4,-17,27,27,-57*
CC(C)(C)n1nnnc1C(CCc1ccccc1)N1CCC2(CC1)C(=O)NCN2c1ccccc1 (stereo not given),6,/,-12,-14,30,-23
O=c1[nH]c2ccccc2n1C1CCN(C(c2ccccc2OC(F)(F)F)c2nnnn2Cc2ccccc2)CC1 (stereo not given),82*,/,-9,-51,92*,-54*
O=C1NC(=O)N(c2ccccc2)C(=O)/C1=C/C=C/c1ccco1,-2,95*,-6,30,36,5
CN(C)c1ccc(C=C2C(=O)NC(=O)NC2=O)cc1,-6,-11,8,5,12,13
C=CCn1cc(C=C2C(=O)NC(=O)NC2=O)c2ccccc21,26,9,-32,19,8,-14
CCOC(=O)[C@]12Cc3cc(Cl)ccc3[C@H]1N(C1CCCCC1)C(=O)c1cc(OC)ccc12,/,/,/,89*,/,/
c1ccc(Nc2ccc(Nc3ccccc3)cc2)cc1,2,-90,-39,-228,-156,2
Cc1ccc2n1Cc1cnnn1-c1ccccc1-2,-16,/,-22,-4,6,2
CC(C)CCNC(=O)c1c(N)n(Cc2ccc3c(c2)OCO3)c2nc3ccccc3nc12,10,-2,25,-2,45,-9
COC(=O)C1=C(C(=O)OC)SC2(S1)C(C(=O)OC)=C(C(=O)OC)Sc1c2ssc1=O,113*,101*,98*,88*,111*,-69*

# From PubChem
